This note sets out measurements from PubChem BioAssay (NCI).

Common to all, as to assay: NCI-60 one-dose screen, 48 h (100 = growth as untreated, 0 = no growth, -100 = all killed)
Holding throughout (details): 10 µM

Assay [1] has as its system HCT-15 colon.
Assay [2] concerns HT29 colon.
Assay [3] relates to SNB-75 CNS.
The subject of assay [4] is SNB-19 CNS.
The subject of assay [5] is U251 CNS.
Assay [6] has as its system PC-3 prostate.
In assay [7] the test system is SK-MEL-5 melanoma.
Assay [8] has as its system UACC-62 melanoma.
The subject of assay [9] is LOX IMVI melanoma.
The subject of assay [10] is SK-MEL-28 melanoma.
Assay [11] concerns SK-MEL-2 melanoma.
For assay [12], the system named is EKVX NSCLC.
Assay [13] deals with UO-31 renal.
The test system of assay [14] is TK-10 renal.
Assay [15] deals with ACHN renal.
Assay [16] concerns CAKI-1 renal.
Assay [17] relates to A498 renal.
For assay [18], the system named is CCRF-CEM leukemia.
The test system of assay [19] is MOLT-4 leukemia.

Compounds without any hit were thinned out: in the full panel of roughly 83,000, 20% have a hit.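 Treatment: one concentration, 48 hours, 96-well format. Scoring: percent growth, with anything below 10 considered active.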 A number with no mark means an inactive call. Active and inactive are the calls of the source.

As to `CC(C)(C)c1ccc(OCCCCCCN2CCNCC2)cc1`, the growth was 6.25% (active) in [1]; 25% in [2]; 53.7% in [3]; 66.2% in [4]; 30.7% in assay [5]; 39.6% in assay [6]. Further, the growth in assay [7] was 50.4%; in assay [8] it was -32.2% (active); in assay [9] it was -16.7% (active); in [10] it was 59.1%; in assay [11], 82%; in [12], 69.9%. In addition, the growth in [13] is 72.8%; in [14], 90.8%; in assay [15], 70.6%; in [16], 75.9%; in [17] it was 86.1%; in assay [18], 12%. The growth in assay [19] was 31.3%.
As for `CN(C)c1ccc2c(c1)OC(N)=C(C#N)C2c1ccc2c(c1)CCO2` (configuration not stated), the growth in assay [1] was 18%; in [2] it was 9% (active); in assay [3] it was 40.8%; in assay [4], 31.4%; in assay [5] it was 21.7%; in assay [6], 24.1%. In addition, the growth in assay [7] was 10.3%; in assay [8], 34.8%; in [9], 29%; in assay [10], 57.6%; in [11] it was 32.1%; in assay [12] it was 35.9%. Moreover, the growth was 38.2% in assay [13]; 79.1% in [14]; 37.4% in assay [15]; 37% in assay [16]; -9.63% (active) in assay [17]; 28.7% in [18]. Moreover, the growth in [19] was 34.5%.
In the case of `COC(=O)[C@]12CC[C@@H](C)[C@H](C)[C@@H]1C1=CC[C@@H]3[C@@]4(C)C[C@@H](O)[C@H](O)[C@@](C)(CO)[C@@H]4[C@H](O)C[C@@]3(C)[C@]1(C)CC2`, the growth in [1] was -51.4% (active); in assay [2], -90.5% (active); in assay [3], -37.7% (active); in [4], -23.4% (active); in assay [5], -94.6% (active); in assay [6] it was -34.5% (active). Besides, the growth in assay [7] was -95.8% (active); in [8], -64% (active); in assay [9] it was -93% (active); in assay [10] it was -48.4% (active); in assay [11] it was -88.2% (active); in assay [12], -33.1% (active). The growth in [13] was -52.2% (active); in assay [14] it was -56.9% (active); in [15] it was -48.3% (active); in [16] it was 0.468% (active); in assay [17], -80.2% (active); in [18], -43.7% (active). In addition, in assay [19], the growth is -51.9% (active).
On to `COc1cccc(C(=O)N(c2ccc(F)c(F)c2)C(C(=O)NC(C)(C)C)c2cc3c(C)cc(C)cc3nc2Cl)c1` (configuration not stated), for which the growth is 56.5% in [1]; 71.1% in assay [2]; 62.9% in [3]; 74.1% in assay [4]; 69% in assay [5]; 30.9% in [6]. Besides, the growth in [7] was 58.2%; in assay [8], 66.6%; in assay [9], 68.7%; in [10] it was 85.6%; in assay [11], 77.1%; in assay [12] it was 54.5%. Further, the growth in assay [13] was 48.5%; in assay [14], 70.5%; in [15] it was 59.4%; in assay [16] it was 42.9%; in [17], 59.8%; in assay [18], 53.8%. For the same molecule, the growth in assay [19] is 43.8%.
Take `COC(=O)[C@]12CC[C@@H](C)[C@H](C)[C@@H]1C1=CC[C@@H]3[C@@]4(C)C/C(=N\O)[C@H](O)[C@@]5(C)COC(=C45)C[C@@]3(C)[C@]1(C)CC2`: the growth in assay [1] is -92.7% (active); in assay [2], -92.9% (active); in assay [3], -87.8% (active); in assay [4], -66.2% (active); in assay [5], -96.4% (active); in [6] it was -81.5% (active). The growth in assay [7] is -97.7% (active); in assay [8], -57.6% (active); in [9], -71.6% (active); in [10] it was -60.3% (active); in assay [11] it was -91.3% (active); in assay [12] it was -68.6% (active). Also, the growth in assay [13] is -85.6% (active); in [14], -91.2% (active); in assay [15], -80.9% (active); in assay [16] it was -80.7% (active); in [17], -88.8% (active); in assay [18], -49% (active). Further, the growth in assay [19] was -62.9% (active).
With `CN1/C(=C\C(I)C(I)C2=[N+](C)c3ccccc3C2(C)C)C(C)(C)c2ccccc21` (configuration not stated), the growth in [1] is 13.8%; in assay [2] it was 4.84% (active); in assay [3], 14.5%; in [4], 18.9%; in assay [5], 7.67% (active); in assay [6] it was 5.52% (active). The growth in assay [7] was -97.4% (active); in [8], 19.4%; in assay [9] it was 12%; in [10] it was 28.5%; in [11], -13% (active); in [12], 7.21% (active). Further, the growth in assay [13] was -1.6% (active); in assay [14] it was 18.7%; in assay [15] it was 4.88% (active); in [16] it was 21.5%; in assay [17], -2.55% (active); in [18] it was 12.1%. In addition, in [19], the growth is -12.5% (active).
With `NC1CCC(Nc2nc(NCc3ccc(-c4cccs4)nc3)c3ncn(C4CCCC4)c3n2)CC1` (configuration not stated), the growth in [1] was 0.306% (active); in assay [2] it was -12.7% (active); in assay [3], -63.5% (active); in assay [4], 10.2%; in [5], 3.21% (active); in assay [6], 1.6% (active). The growth in assay [7] is -96.8% (active); in assay [8], -42.4% (active); in assay [9] it was -82.1% (active); in assay [10], -62.3% (active); in assay [11] it was -76.8% (active); in assay [12], -17% (active). Moreover, the growth in [13] was 9.49% (active); in assay [14], 5.89% (active); in assay [15], -3.38% (active); in assay [16] it was 15.3%; in assay [17] it was -78.5% (active); in assay [18], -2.89% (active). Moreover, the growth in assay [19] is -16.3% (active).
Take `CN(C)Cc1cccs1`: the growth is 106% in assay [1]; 104% in assay [2]; 93.9% in assay [3]; 98.9% in assay [4]; 95.9% in [5]; 70.3% in [6]. For the same molecule, the growth in assay [7] was 90%; in [8], 95.4%; in assay [9] it was 93.1%; in [10] it was 102%; in [11] it was 103%; in assay [12], 103%. Moreover, the growth in assay [13] was 82.9%; in assay [14], 101%; in [15] it was 96.7%; in [16] it was 98.3%; in assay [17] it was 117%; in [18], 80%. In addition, the growth in [19] was 96.3%.
